The sample as a whole holds a higher share of hits than the screen did.
ROS inducer: cancer cell ROS induction. 46,000 compounds, 2% hits. AID 624156. ROS induction (% of piperlongumine), % at 10 µM. U2OS ROS induction, H2DCF-DA fluorescence; in the data active = ROS induction above about 79%, passing the limit was not always enough;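 also: 0% = DMSO vehicle median and 100% = reference compound median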
Numbers without * were called inactive.

For Cc1noc(C)c1S(=O)(=O)Nc1ccc2c(c1)C(=O)N([C@@H](C)CO)C[C@@H](C)[C@@H](CN(C)Cc1ccc(-c3ccccc3)cc1)O2 the results were ROS inducer 11.
`COc1ccc(/C=N/NC(=O)c2cccc(C(=O)NO)c2)cc1` gave ROS inducer -15.
For COCCOC(=O)N1C(=O)[C@@]2(c3cc(C#Cc4ccc(OC)cc4)ccc31)[C@H](c1ccccc1OCCO)N1[C@H](c3ccccc3)[C@H](c3ccccc3)OC(=O)[C@H]1[C@@H]2C(=O)N1CCc2cc(OC)c(OC)cc2C1 the results were ROS inducer 112*.
Screening NC(=O)CSc1ncnc2c1nnn2Cc1ccc(F)cc1 returned ROS inducer 135*.
`Cc1cc2c(cc1S(=O)(=O)N1CC(C)CC(C)C1)OCC(=O)N2` (stereo not given) gave ROS inducer 85*.
C[C@H](CO)N1C[C@H](C)[C@@H](CN(C)Cc2ccc(-c3ccccc3)cc2)Oc2ccc(NC(=O)c3ccncc3)cc2C1=O was read as ROS inducer 19.
CCN1CCCC1CNC(=O)c1ccc2c(c1)sc1nc(-c3ccc(C)cc3)cn12 (stereo not given) was read as ROS inducer -4.
C=CCNC(=O)c1cc2c(=O)n3cccc(C)c3nc2n(CC2CCCO2)c1=N (stereo not given) was read as ROS inducer 90*.
Screening COCCOC(=O)N1C(=O)[C@@]2(c3ccccc31)[C@H](c1ccc(O)cc1)N1[C@H](c3ccccc3)[C@H](c3ccccc3)OC(=O)[C@H]1[C@@H]2C(=O)NC[C@H](O)c1ccccc1 returned ROS inducer 10.
`CCN1C(=O)/C(=C/C=C2\CCCN2C)N(c2ccccc2)C1=S` gave ROS inducer 12.
Screening COc1ccccc1NC(=O)c1ccc(OCC(=O)Nc2cc(Cl)cc(Cl)c2)cc1 returned ROS inducer 37.
Screening C[C@@H]1CN([C@@H](C)CO)C(=O)c2cc(NC(=O)Nc3ccc(F)cc3)ccc2O[C@H]1CN(C)C(=O)Nc1ccccc1 returned ROS inducer -12.
`C[C@H](CO)N1C[C@H](C)[C@@H](CN(C)S(=O)(=O)c2cn(C)cn2)Oc2ccc(NS(=O)(=O)c3ccc(Cl)cc3)cc2C1=O` gave ROS inducer 2.
Screening COc1ccc(S(=O)(=O)N(C)C[C@H]2Oc3ccc(N(C)C)cc3CC(=O)N([C@H](C)CO)C[C@H]2C)cc1 returned ROS inducer -6.
COC(=O)c1c(NC(=O)C2CC(=O)NN2Cc2ccccc2)sc2c1CCC(C)C2 (stereo not given) was read as ROS inducer 40.
For CCOC(=O)c1cnc2c(ccc3ccccc32)c1NCc1ccco1 the results were ROS inducer 26.
Screening CC(C)(C)c1cc(-c2nnc(-c3cccs3)o2)n(Cc2ccc(F)cc2)n1 returned ROS inducer 43.
`C[C@@H]1CN([C@H](C)CO)C(=O)Cc2cc(NC(=O)Cc3ccccc3)ccc2O[C@@H]1CN(C)Cc1ccc(C(F)(F)F)cc1` gave ROS inducer 68.
COc1ccc(C#Cc2cnc3c(c2)C(=O)N([C@H](C)CO)C[C@H](C)[C@H](CN(C)C(=O)Nc2ccc(F)cc2)O3)cc1OC was read as ROS inducer 53.
Screening COc1ccc(NC(=O)CSc2cc(C)c3cccc(C)c3n2)cc1 returned ROS inducer -5.
For COc1cc2c(cc1OC)CN(C(=O)[C@H]1[C@@H]3C(=O)O[C@@H](c4ccccc4)[C@@H](c4ccccc4)N3[C@@H](c3ccccc3OCCO)[C@]13C(=O)Nc1ccc(C#CCCO)cc13)CC2 the results were ROS inducer 120*.
Screening Cc1ccc(SC(C)C(=O)Nc2ccc(C(C)(C)C)cc2)cc1 (stereo not given) returned ROS inducer 11.
For C[C@H]1CN([C@@H](C)CO)C(=O)Cc2cc(NC(=O)CCC(F)(F)F)ccc2O[C@H]1CN(C)Cc1ccccc1 the results were ROS inducer 10.
`COCCOC(=O)N1C(=O)[C@@]2(c3cc(C#CC4(O)CCCCCC4)ccc31)[C@H](c1ccc(OCCO)cc1)N1[C@H](c3ccccc3)[C@H](c3ccccc3)OC(=O)[C@H]1[C@@H]2C(N)=O` gave ROS inducer -1.
Screening O=S(=O)(Nc1ncccn1)c1ccc(NC(=S)Nc2ccc(F)c(Cl)c2)cc1 returned ROS inducer -9.
COC(=O)C(CC#Cc1ccc2c(c1)[C@]1(C(=O)N2)[C@H](C(=O)N2CCCCCCC2)[C@H]2C(=O)O[C@H](c3ccccc3)[C@H](c3ccccc3)N2[C@@H]1c1ccc(OCCO)cc1)C(=O)OC was read as ROS inducer 104*.
Screening C[C@@H]1CN([C@H](C)CO)C(=O)c2cccc(NC(=O)C3CCOCC3)c2O[C@H]1CN(C)Cc1ccc(-c2ccccc2)cc1 returned ROS inducer 100*.
Screening CC(C)NC(=O)Nc1ccc2c(c1)C(=O)N([C@H](C)CO)C[C@@H](C)[C@@H](CN(C)Cc1ccc(Cl)c(Cl)c1)O2 returned ROS inducer -6.
C[C@H](CO)N1C[C@H](C)[C@H](CN(C)CC2CCCCC2)Oc2ccc(NC(=O)C3CCCCC3)cc2CC1=O was read as ROS inducer 6.
Screening CC(=O)O[C@H]1[C@H](Oc2ccccc2COC(=O)C2(O)C=CCCC2=O)O[C@H](CO)[C@@H](O)[C@@H]1O (stereo not given in full) returned ROS inducer -5.
Cc1ccc(OCC(=O)Nc2cc(-c3nc4ccc(C)cc4o3)ccc2Cl)c(C)c1 was read as ROS inducer 12.
C[C@H]1CN([C@@H](C)CO)C(=O)c2cccc(NC(=O)C3CCOCC3)c2O[C@H]1CN(C)Cc1ccc(-c2ccccc2)cc1 was read as ROS inducer -5.
For COc1ccc(S(=O)(=O)Nc2ccc3c(c2)C(=O)N([C@@H](C)CO)C[C@@H](C)[C@@H](CN(C)C(=O)Nc2ccccc2)O3)cc1 the results were ROS inducer 16.

Screens: PubChem, Broad Institute
